Experimental findings from ChEMBL document CHEMBL4513216, “Probing the Open Global Health Chemical Diversity Library for Multistage-Active Starting Points for Next-Generation Antimalarials” (ACS Infect Dis, 2020) are described below.

About 2,100 (3.2%) of roughly 65,000 compounds showed an effect of 50% or more. The median lay at about -52%. This excerpt belongs to a sample that is enriched for strong results.

This assay relates to Plasmodium falciparum. The experiment in a line: Screen against P. falciparum Asexual Blood Stage (ABS), at 5uM. The class given is functional, Dd2. The note with it: tested at 5 uM.
With `COCCNc1nc2c(c(NCC3CCOC3)n1)CCNCC2` (centres undefined), the INHIBITION is reported as -47.9%.

On to `O=C(N[C@]12CC1CN(C(=O)c1ccco1)C2)c1cccc(F)c1` (some centres undefined), for which the INHIBITION was 27.4%.

On to `CCN(Cc1cccc(Cl)c1)Cc1ncc(C(C)(C)C)o1`, for which the INHIBITION is -14.1%.

With `CCCOc1ccc(CNc2cncc(-n3cccn3)n2)cc1`, the INHIBITION is -99.4%.

Consider `Cc1ccc(C(=O)NCc2ccnc(N3CCN(C)CC3)c2)cn1`, for which the INHIBITION is -38.9%.

On to `COc1cc2c(cc1CNC(=O)C(C)n1ccnc1C(C)C)CCC2` (centres undefined), for which the INHIBITION is given as 60.2%.

With `Cc1cc(CNCC2(O)CCOCC2)ccc1F`, the INHIBITION is 16.2%.

As to `O=C(c1cocn1)N1CC[C@H]2OCC[C@@]2(COc2ncccc2F)C1`, the INHIBITION stood at -34.6%.

As for `c1ccc(-c2cc(CNCCCN3CCCCC3)c3nnnn3c2)cc1`, the INHIBITION is 65.4%.

On to `Cc1ccc(NC2CCN(C(=O)c3ccc(F)cc3Cl)CC2)nn1`, for which the INHIBITION is reported as -116%.

For `CSc1ccc(CNC(c2ccccc2F)c2nccn2C)cc1` (centres undefined), the INHIBITION is -98%.

Regarding `CC(C)CO[C@H]1CN(S(=O)(=O)c2cn(C)cn2)[C@@H]2CCCO[C@H]12`, the INHIBITION is reported as -26.7%.

Regarding `OC[C@H]1CN(Cc2c(Cl)cccc2Cl)C[C@H]1CN1CCCCC1`, the INHIBITION is reported as 50.8%.

`Cc1nc(Oc2ccccc2Cl)sc1C(=O)O`: the INHIBITION was -103%.

Regarding `CC(C)n1c(=O)c2ccccc2n(CCN(C)C)c1=O`, the INHIBITION is 36.1%.

With `Cc1nc(CO[C@@H]2CN(Cc3cnn(C)c3)[C@@H]3COC[C@@H]32)cs1`, the INHIBITION is listed as -12.8%.

As to `Cc1nc(CNC(=O)Nc2ccc(N(C)C)nc2)sc1C`, the INHIBITION was -121%.

In the case of `Cc1cccc(Nc2cc(C)nc(C3CCN(C(C)C)C3)n2)n1` (centres undefined), the INHIBITION was -36.6%.

In the case of `COc1cccc([C@H]2CN(C(=O)c3ccccc3)[C@@H]3CCCN[C@H]23)c1`, the INHIBITION stood at 56.5%.

On to `CC(=O)N1CCCC(c2ccccn2)C1` (centres undefined), for which the INHIBITION was -11.9%.

Take `Cc1ncsc1C(=O)NC1CCN(Cc2ccc(C(F)(F)F)cc2)CC1`: the INHIBITION was determined as -104%.

`CCN1C[C@H]2[C@@H](C1)N(S(=O)(=O)c1ccccc1)CC[C@H]2OC`: the INHIBITION is reported as 62.8%.

Consider `Cc1c(C(=O)NCC(C)C)nnn1-c1cccc2c1CCN(C)C2`, for which the INHIBITION came out at 26.2%.

As to `COc1ccc(C[C@H]2CN(C3CCOCC3)CC[C@H]2OCC2CC2)cc1`, the INHIBITION is 68.4%.

`c1cc(CN2C[C@@H]3OCCN(CC4CC4)[C@@H]3C2)n[nH]1`: the INHIBITION came out at 7.58%.

In the case of `O=C(C1CC1)N1CCC2(COCc3cnc(N4CCOCC4)nc32)C1` (centres undefined), the INHIBITION is on record as -76.2%.

Consider `O=C(N1CCCC1)N1CCC2(CCCN(CCOc3ccccc3)C2)C1` (centres undefined), for which the INHIBITION is -1.79%.

On to `O=C1NCC2(CCCN(Cc3ccccc3OCCO)C2)O1` (centres undefined), for which the INHIBITION is -55.2%.

Take `NCC(=O)N1CCC(c2cccc(Oc3ccccc3)n2)CC1`: the INHIBITION is -20.5%.

As to `Cc1cc(NCc2ccc(C#N)cc2)n2nc(C)cc2n1`, the INHIBITION is reported as -88.7%.

In the case of `O=C(NC1=NCCCN1c1ccc(Cl)cc1)c1cccc(Cl)c1`, the INHIBITION was -55.5%.

As for `CS(=O)(=O)C1(C(=O)NC2CCc3nccn3C2)CCCC1` (centres undefined), the INHIBITION is listed as -105%.

With `Cc1cccn2cc(CN3CCCC(c4ccn[nH]4)C3)nc12` (centres undefined), the INHIBITION is -34%.

Take `CSC(C)(C)CNC(=O)NC1CCN(CC2CC2)C1` (centres undefined): the INHIBITION is recorded as -35.8%.

Take `O=C(c1cc(Cl)ccc1OC1CCN(C2CCCC2)CC1)N1CC(O)C1`: the INHIBITION is -96%.

Turning to `CNS(=O)(=O)CCCN1CCCN(Cc2ccccc2)CC1C` (centres undefined), the INHIBITION was 59.7%.

For the molecule `CN(C)CC(C)(C)Cn1cnc(-c2ccccc2)c1-c1ncc[nH]1`, the INHIBITION was -81.8%.

Regarding `COCCN1CCO[C@H]2CN(C(=O)c3cccs3)C[C@H]21`, the INHIBITION is given as -92.4%.

For `Cc1nc(CN2CCCC2Cn2cccn2)nc2ccccc12` (centres undefined), the INHIBITION is recorded as 55.5%.

Take `CN(C)[C@@H]1CN(Cc2ccccn2)C[C@H]1c1cn(C)c2ccccc12`: the INHIBITION is 52.6%.

As for `Cc1cc(C)c2nc(C3CC3)cc(C(=O)N3CCCC3C(N)=O)c2c1` (centres undefined), the INHIBITION is on record as -98.6%.

On to `O=C(NCC1CCOC1)Nc1ccc(Oc2ccc(F)cc2)nc1` (centres undefined), for which the INHIBITION is recorded as 29.4%.

`CCn1cc2c(n1)CN(Cc1nccs1)CC2COCC1CC1` (centres undefined): the INHIBITION is -9.1%.

Take `N#Cc1ccsc1NC(=O)CN1CCOC(Cn2cccn2)C1` (centres undefined): the INHIBITION was -49.6%.

`CN(Cc1ccccc1)CC(O)Cn1cnc2ccccc2c1=O` (centres undefined): the INHIBITION is recorded as -2.56%.

`Cc1ccccc1-c1cc(C(=O)N2CCCC(n3ccnc3C)C2)[nH]n1` (centres undefined): the INHIBITION was -29.5%.

Take `COCCN1CCC(CNCc2c[nH]nc2C(C)(C)C)CC1`: the INHIBITION is -130%.

Regarding `COc1ccc(Cn2nnnc2SCC2CCCN(C)C2)cc1` (centres undefined), the INHIBITION turned out to be 59.9%.

For the molecule `O=S(=O)(c1ccccc1)N1CCC2(CCCN2Cc2ccccc2Cl)C1` (centres undefined), the INHIBITION is listed as -129%.

As for `CC(C)NS(=O)(=O)c1ccccc1CNCc1cccc(O)c1`, the INHIBITION worked out at 26%.

For `O=C(NCCNc1cccnc1)C(c1cccnc1)N1CCCC1` (centres undefined), the INHIBITION is -11.7%.

For `Cc1cnn(CCC(=O)N2CCN(C(=O)C(C)C)[C@@H]3CS(=O)(=O)C[C@@H]32)c1`, the INHIBITION amounted to -87.4%.

As to `CN(C)CC1CSCCCN1S(=O)(=O)Cc1cccc(F)c1` (centres undefined), the INHIBITION amounted to 58.6%.

`Cc1cnn(C2CCCN(C(=O)c3cn(-c4ccccc4)nn3)C2)c1` (centres undefined): the INHIBITION is -119%.
